Experimental data published in PubChem BioAssay AID827 (SRMLSC, 2007).
About 1,700 (1.2%) of roughly 140,000 compounds were called active. The sample as a whole holds a higher share of actives than the screen did. A number with no mark means an inactive call.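 Rule for the calls: active = viability at or below a set limit, 4 SD under the median of all tested compounds (cut at about 3.7% in these data); inactive = the rest.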

Assay: growth suppression of PTEN-null HCT116, primary screen, cell-based, CellTiter-Glo (AID 827);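 note: PTEN knockout HCT116 line with beta catenin targeted HCT116 as companion control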
Details: 60 h, at 10 µM, active compounds read low
Work on `COc1ccc(S(=O)(=O)Nc2ccc(O)c(Sc3nc4ccccc4s3)c2)cc1` yielded a viability of 78.8%. For `CC(C)(C)NCCCOc1ccc(Cl)cc1C(C)(C)C`, the viability was 40.9%. In the case of `CC(=O)c1cc(-c2ccccc2)n(CCC(=O)NC2CCCCCC2)c1C`, the viability is reported as 74.8%. Work on `CCC(C)(NC(=O)c1ccccn1)C(=O)NC1CCCCC1` (configuration not stated) yielded a viability of 105%. In the case of `Cc1ccc(C2=N/C(=C\c3ccc(OS(=O)(=O)c4ccc(C)cc4)cc3)C(=O)O2)cc1`, the viability is reported as 92.6%. Work on `O=C(CC(=O)N/N=C\c1cccc(Cl)c1Cl)NCc1ccccc1` yielded a viability of 90.4%. For `O=C(/C=C/c1ccc(Cl)cc1Cl)c1cccnc1`, the viability was 0.59% (active). `COc1ccc(-c2cc(C(=O)NC(Cc3c[nH]c4ccccc34)C(=O)O)c(C)o2)cc1OC` (configuration not stated) gave a viability of 99.7%. Work on `COc1ccccc1C(=O)Nc1ccc(OCc2nnc3c4ccccc4c(C)nn23)cc1` yielded a viability of 101%. For `COc1ccc(C/C(C)=N/NC(=O)c2cc(C)oc2C)cc1`, the viability was 98.5%. `COc1ccc(Nc2cc(C)nc(-n3nc(C)cc3C)n2)cc1` gave a viability of 18.6%. `Cc1cc(C)cc(OCC(=O)Nc2nc3ccc([N+](=O)[O-])cc3s2)c1` gave a viability of 103%. With `O=C(NCCN1CCN(Cc2ccccc2)CC1)c1cc2c(=O)[nH]c3ccccc3c2s1` the viability was 2.62% (active). For `COc1ccc(C(CCN(Cc2ccc(OC)c(OC)c2)C(=O)CCl)c2ccccc2)cc1` (configuration not stated), the viability was 1.54% (active). With `COc1ccc(C(=O)O/N=C(\N)Cc2ccc(Cl)cc2Cl)cc1OC` the viability was 69.4%. Work on `CC(C)/C=N/NC(=O)c1cc(Br)ccc1O` yielded a viability of 89%. `COc1ccc(N2C(=O)C(CC(=O)Nc3ccc(F)cc3)N(CCc3cccs3)C2=O)cc1` (configuration not stated) gave a viability of 84.4%. For `O=C(c1cccc2ccccc12)N1CCN(c2ccccc2F)CC1`, the viability was 90.8%. For `Cc1c(C2=CCN(S(=O)(=O)c3ccc(Cl)cc3)CC2)c2ccccc2n1C`, the viability was 74%. `Cc1ccc(C(=O)NCC2CCCO2)o1` (configuration not stated) gave a viability of 101%. Molecule `CC(CC(=O)Nc1cc(C(F)(F)F)ccc1Cl)c1ccccc1` (configuration not stated) has a viability of 51.3%. In the case of `COc1ccc2nc(Nc3nc4cc5c(cc4s3)OCCO5)sc2c1`, the viability is reported as 94.9%. In the case of `CC1=CC(C)(C)Nc2ccc(OC(=O)CN3C(=O)C4CCCCC4C3=O)cc21` (configuration not stated), the viability is reported as 0.76% (active). `CN(C)S(=O)(=O)c1cc(NC(=O)CN2C(=O)NC3(CCCc4ccccc43)C2=O)ccc1Cl` (configuration not stated) gave a viability of 59.3%. For `Fc1ccccc1/C=C1\CCCC2=C1Nc1ncnn1C2c1ccccc1F` (configuration not stated), the viability was 2.48% (active). Molecule `COc1ccccc1N1CCN(C(=O)CN(Cc2ccc(Cl)cc2)S(C)(=O)=O)CC1` has a viability of 68.5%. Work on `COc1cccc(N(C(=O)C2COc3ccccc3O2)C(C(=O)NC2CCCCC2)c2ccc(O)cc2)c1` (configuration not stated) yielded a viability of 56.8%. For `CCN(CC)CCn1c(/N=C/c2cc(Br)ccc2O)nc2ccccc21`, the viability was 94%. With `CC(=O)NC1=NN(C(C)=O)C(C)(CCS(=O)(=O)c2ccc(Cl)c(Cl)c2)S1` (configuration not stated) the viability was 94.7%. In the case of `COC(=O)C(NC(=O)c1ccc(OC)cc1)(Nc1ncc(S(=O)(=O)c2ccc([N+](=O)[O-])cc2)s1)C(F)(F)F` (configuration not stated), the viability is reported as 72.2%. `CN(Cc1ccccc1)Cc1ccccc1F` gave a viability of 101%. `O=C(Cc1ccccc1)Nc1cccc(C(=O)N/N=C/c2ccco2)c1` gave a viability of 92.6%. `C/C(=N/NC(=O)C1COc2ccccc2O1)c1ccco1` (configuration not stated) showed a viability of 96.5%. Molecule `O=C(NNC1=NCCC1)c1cccc(S(=O)(=O)N2CCCCC2)c1` has a viability of 96.7%. In the case of `CCn1c(SCc2ccc(C)cc2)nnc1-c1nn(-c2ccccc2)ccc1=O`, the viability is reported as 87.8%. With `CCCOc1ccc(C(=O)C(CCC(CNCC)C(=O)c2ccc(OCCC)cc2)CNCC)cc1` (configuration not stated) the viability was 0.64% (active). For `CC(CNc1ccc([N+](=O)[O-])c2cccnc12)Nc1c([N+](=O)[O-])cc(C(F)(F)F)cc1[N+](=O)[O-]` (configuration not stated), the viability was 62.8%. In the case of `CCCCc1nc(NCCN)c(C#N)c2c1CSC(C)(C)C2`, the viability is reported as 2.15% (active). In the case of `CCOc1ccc2nc(Cl)c(C3CC(c4ccccc4)=NN3C(=O)c3cccs3)cc2c1` (configuration not stated), the viability is reported as 1.17% (active). With `C=CCNC(=S)NNC(=O)c1ccc(Br)o1` the viability was 94.9%. With `CCn1c(/C=N/NC(=O)c2ccc(OC)cc2)nc2ccccc21` the viability was 14.3%. Molecule `CCCCN(C)CCC(=O)Nc1ccc(Cl)cc1` has a viability of 91.2%. In the case of `Cc1cccc(NC(=O)c2sc(-c3ccccc3)nc2-c2ccc([N+](=O)[O-])cc2)c1`, the viability is reported as 73.5%. In the case of `O=C(NC(Nc1nc2ccc([N+](=O)[O-])cc2s1)(C(F)(F)F)C(F)(F)F)c1ccccc1`, the viability is reported as 1.46% (active). In the case of `Cc1cccc(C)c1Nc1nnc(SCC(=O)Nc2sccc2C#N)s1`, the viability is reported as 92.1%. Molecule `O=C(CC1SC(=Nc2ccccc2)N(Cc2ccccn2)C1=O)Nc1cccc(Cl)c1` (configuration not stated) has a viability of 76.2%. `N#Cc1ccc(C(=O)Nc2nc(-c3cccs3)c(C(=O)C(F)(F)F)s2)cc1` gave a viability of 40.3%.
